Screening results deposited in PubChem by National Center for Advancing Translational Sciences (NCATS).
Only some compounds are listed: those with a hit (about 2.8% of all), similar ones and a draw of the others.
IP6K1 inh: inhibitors of human IP6K1 | 0.81% of 140,000 active | IP6K1 kinase, ADP-Glo luminescence, 2 h; active compounds read low | Q92551 | activity change, % (series mostly up to about 58 µM) | AID 1645851; in the data active means activity change below about -25%; further: on the % scale 0 is the no-effect control and ±100 the full control effect
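ADP-Glo luminescence measures ADP made by human IP6K1 during a 2 h RT reaction with ATP/IP6 (mix at 1.3 mM/130 uM); top library doses 57.5 and 19.1 uM final.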
SNCA expr inhib: SNCA gene expression inhibition; AID 1671194; HEK-293 SNCA-luciferase knock-in, luminescence, 24 h; 0.17% of 140,000 active; Potency, µM (top dose mostly 57.2 µM), inactives show at the highest dose activity change, negative = inhibition, actives largely listed as inhibitors;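 further: potency means the concentration at half of the fitted maximal effect; plate controls were DMSO cells for no effect and cell-free wells for full effect; nearly all actives have a fitted effect of over 45% in size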
SNCA viab count: counter-screen for SNCA expression inhibitors: cell viability. HEK-293-SNCA-luc viability, GF-AFC fluorescence, 24 h. 0.12% of 150,000 active. AID 1671193. Potency, µM (highest dose often 57.1 µM), without a hit: top-dose activity change, negative = cytotoxicity, most hits filed as cytotoxic;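 further: potency means the concentration at half of the fitted maximal effect; 0% = DMSO-treated cells and -100% = medium-only wells without cells; nearly all actives have a fitted effect of over 30% in size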
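Cytotoxicity counterscreen: after 24 h compound treatment of genome-edited SNCA-luciferase HEK-293 cells, live-cell protease substrate GF-AFC read by fluorescence after 30 min; activity scaled between DMSO (0%) and medium-only (-100%), curves Hill-fitted.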
KDM5B inhibitor: blocks human KDM5B histone demethylase activity; Q9UGL1; KDM5B demethylase, FDH-coupled NADH fluorescence (FDH is formaldehyde dehydrogenase); Potency, µM (doses to about 57.7 µM), hits mostly inhibitors; 2.6% of 220,000 active; further: potency means the concentration at half of the fitted maximal effect; 0% is about no effect; nearly all actives have a fitted effect of over 70% in size
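Measured: NADH fluorescence change, 30 min, RT. System: KDM5BΔAP 200 nM final, H3K4me3 peptide, α-KG, Fe(II), ascorbate, NAD⁺ plus FDH, pH 7.5 HEPES. Compounds: titrated, 10 min pre-incubation with enzyme.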
The depositor's hits bear a star; i = inactive; ? = inconclusive; . = not tested or not shown; [ ] = another dose, or the depositor's remark. Unless noted, the call rests on the fitted dose curve; in most records, active means well fitted curve in the direction sought with a large enough effect; inconclusive means small, poorly fitted or top-dose-only effect, or another doubt; inactive means no such curve, though single readings can be large; an effect the other way counts as inactive or inconclusive.

SMILES	IP6K1 inh	SNCA expr inhib	SNCA viab count	KDM5B inhibitor
Cc1ccc(NC(=O)CSc2ncn[nH]2)cc1C	3	23%	-2%	?
O=C(NCCc1ccc(Cl)cc1)c1nc(-c2ccc(Cl)cc2Cl)c2cnccn12	-15	7%	0%	56µM*
COC(=O)c1ccc(NC(=O)CSc2nccn2Cc2ccc(Cl)cc2)cc1	-15	-3%	6%	i
CN(C)c1cccc(-c2nc(C3CC(=O)N(c4ccc(F)cc4)C3)no2)c1 (configuration not stated)	-8	3%	8%	35µM*
Cn1c(=O)c2c(ncn2CCC(=O)N(Cc2ccc(F)cc2)C2CC2)n(C)c1=O	.	.	.	i
COCCNC(=O)c1ccc2c(c1)N(C)C(CC(=O)N1CCCC1)CO2 (configuration not stated)	1	4%	-7%	32µM*
COc1ccc(-c2cnc3[nH]cc(CC(=O)N4CCOCC4)c3c2)cn1	-12	43%[87.6 µM]	-5%[87.6 µM]	?
CN(Cc1ccccc1)C(=O)C1(C)CCCc2cnc(N(C)C)nc21 (configuration not stated)	-3	-9%[87.6 µM]	-4%[87.6 µM]	32µM*
CN1CCC2(C1)CN(Cc1ccccc1)c1ccc(C(=O)NC3COC3)cc12 (configuration not stated)	11	-4%[87.6 µM]	4%[87.6 µM]	40µM*
COc1ccc(NC(=O)C2(C)CCc3cnc(NCc4ccccc4)nc32)cn1 (configuration not stated)	-11	-28%[87.6 µM]	?	40µM*
COc1ccc(-c2ccnc3nc(C4CCC4)nn23)c(F)c1	11	-5%	-11%	28µM*
COc1ccccc1-c1n[nH]c2c1CC(=O)N(CC1CC1)C2	3	23%[87.6 µM]	-1%[87.6 µM]	i
Cc1cn2nc(C(=O)Nc3ccc(Cl)c(C)c3)cc2c(N2CCSCC2)n1	-4	55%	8%	22µM*
O=C(c1n[nH]c2c1CCCC2)N1CCc2nc3cc[nH]n3c(=O)c2C1	0	4%	-2%	?
CN(C)c1ccc(C(=O)N2CCN(c3nnc4ccccn34)CC2)cc1	-8	-11%	1%	18µM*
COc1ccc(-c2c(C)oc3cc(OS(C)(=O)=O)ccc3c2=O)cc1	.	.	.	i
CCC(NC(=O)c1ccc2nc(-c3ccc(F)cc3)cn2c1)c1cccnc1 (configuration not stated)	-5	95%	2%	28µM*
COc1ccc(-n2nc(C(=O)NCc3ccc(F)cc3Cl)c3c4ccccc4n(C)c3c2=O)cc1Cl	-11	-15%	3%	i
Cn1nnnc1C1CCCN(C(=O)c2cccc3[nH]ccc23)C1 (configuration not stated)	-16	87%	4%	32µM*
Cc1cc(C)c(CNC(=O)c2cc(-c3ccccc3O)cc3c2OCCN3C)c(=O)[nH]1	-17	-30%[87.6 µM]	-17%[87.6 µM]	35µM*
Cc1cc(C(=O)Nc2sc(C)c(C)c2C#N)cs1	.	.	.	i
CN1CC(=O)N(c2ccccc2)Cc2c1ncnc2N1CCc2ccccc2C1	-15	-15%	-8%	25µM*
CC(C)(C)c1nc(C(=O)N2CCCC2)n2ccncc12	-8	7%[87.6 µM]	-8%[87.6 µM]	100µM*
c1csc(-c2nc3ccncc3[nH]2)c1	-3	10%[87.6 µM]	6%[87.6 µM]	32µM*
O=c1[nH]c(C2CCCN(Cc3ccccn3)C2)nn1-c1ccccc1 (configuration not stated)	30	?	-29%[87.6 µM]	22µM*
SMILES	IP6K1 inh	SNCA expr inhib	SNCA viab count	KDM5B inhibitor
CCc1cccc(C)c1Nc1c(-c2cccc(O)c2)nc2cnccn12	11	39%	?	?
COCCNc1ncc(-c2cccc(NC(C)=O)c2)c2c1OCC2	0	-26%[87.6 µM]	-7%[87.6 µM]	40µM*
O=C1COc2ccc(-c3ccncc3)nc2CN1Cc1ccc(F)cc1	-9	-4%[87.6 µM]	3%[87.6 µM]	25µM*
CC1=C(C(=O)Nc2cccc(C(=O)N3CCN(c4ccccc4)CC3)c2)SCCO1	.	.	.	i
C1=C(c2cc(-c3cccc4cn[nH]c34)cn3cncc23)CCOC1	29	?	-9%[87.6 µM]	32µM*
Cc1nn(C)c(C)c1-c1ccnc(NCC2COc3ccccc3O2)n1 (configuration not stated)	6	-26%	6%	?
